Results on 86 sequences are retold here after the supplement of paper PMC3334620.

Over roughly 33,000 sequences, “E-score (-0.5 to 0.5)” has its median near -0.043; the highest 2% begin near 0.37. Many of the other results were omitted from the sample, so the highest values are more common in it than they were.

This experiment concerns the target T1, Upc2 (UniProt Q12151).
T1 sequence: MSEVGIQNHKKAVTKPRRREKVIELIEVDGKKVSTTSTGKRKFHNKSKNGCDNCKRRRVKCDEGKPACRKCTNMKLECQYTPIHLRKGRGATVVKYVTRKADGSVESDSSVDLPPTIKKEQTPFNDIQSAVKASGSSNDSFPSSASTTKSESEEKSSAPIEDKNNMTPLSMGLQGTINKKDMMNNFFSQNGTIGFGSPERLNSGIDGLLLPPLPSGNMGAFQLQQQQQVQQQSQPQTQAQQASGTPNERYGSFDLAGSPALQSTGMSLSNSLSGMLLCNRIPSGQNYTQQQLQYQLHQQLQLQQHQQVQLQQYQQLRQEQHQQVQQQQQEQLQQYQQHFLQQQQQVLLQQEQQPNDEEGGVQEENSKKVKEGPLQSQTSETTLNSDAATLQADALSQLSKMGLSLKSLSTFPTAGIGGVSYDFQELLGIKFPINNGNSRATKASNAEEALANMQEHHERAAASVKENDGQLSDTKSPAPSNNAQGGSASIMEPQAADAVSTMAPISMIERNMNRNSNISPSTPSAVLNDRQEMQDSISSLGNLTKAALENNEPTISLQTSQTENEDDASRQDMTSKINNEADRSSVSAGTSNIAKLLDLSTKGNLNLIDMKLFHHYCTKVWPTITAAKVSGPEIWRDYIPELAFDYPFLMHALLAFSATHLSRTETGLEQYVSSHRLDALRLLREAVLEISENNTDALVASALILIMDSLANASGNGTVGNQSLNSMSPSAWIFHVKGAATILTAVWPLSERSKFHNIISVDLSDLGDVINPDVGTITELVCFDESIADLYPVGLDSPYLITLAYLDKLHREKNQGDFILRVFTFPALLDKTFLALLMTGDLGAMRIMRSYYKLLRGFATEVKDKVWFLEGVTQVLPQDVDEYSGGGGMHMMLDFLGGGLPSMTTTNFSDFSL
The experiment can be described thus: PBM E-score (8-mer binding enrichment) (E-score (-0.5 to 0.5)); higher = stronger / more preferred TF binding. The conditions noted are these: protein concentration: 200 nM; construct: GST-full length. The protocol:
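Universal 'all 10-mer' protein binding microarrays (Agilent AMADID 015681) probed with GST-tagged S. cerevisiae TFs (full-length or DBD) made by in vitro transcription/translation (PURExpress), about 100-200 nM. Bound TF was detected with fluorescent anti-GST. Each ungapped 8-mer (which stands for itself and its reverse complement) is scored by the PBM enrichment score (E-score), a modified Wilcoxon-Mann-Whitney statistic from -0.5 to +0.5, computed with the Universal PBM Analysis Suite. Scale: above 0.35 generally sequence-specific binding.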
For ACGAGGAT, the “PBM E-score” value was 0.355.

For AACGATAG, the “PBM E-score” value is 0.404.

For CGTCATGC, the “PBM E-score” value is -0.202.

As for CCGGTACG, the “PBM E-score” value came out at 0.421.

In the case of AGTATCAG, the “PBM E-score” value turned out to be -0.235.

For the sequence AAAACGTA, the “PBM E-score” value was 0.123.

For CATACGCG, the “PBM E-score” value is 0.313.

With CTACGATC, the “PBM E-score” value came out at 0.288.

Turning to GTCCCGTA, the “PBM E-score” value turned out to be 0.25.

With CAACGAGC, the “PBM E-score” value came out at 0.286.

Consider ACGATCGC, for which the “PBM E-score” value was determined as 0.352.

As for CTACGAAG, the “PBM E-score” value came out at 0.316.

For the sequence GGTTTATA, the “PBM E-score” value is 0.144.

For GAGTGTGA, the “PBM E-score” value turned out to be 0.156.

Consider AAGGTGGA, for which the “PBM E-score” value is -0.0852.

For ACCATCTG, the “PBM E-score” value was -0.225.

As to CGCAGTCA, the “PBM E-score” value turned out to be -0.228.

For AGATCTCG, the “PBM E-score” value turned out to be 0.235.

Turning to TATATCAA, the “PBM E-score” value is -0.04.

On to GGCAATCA, for which the “PBM E-score” value was found to be -0.196.

On to TACGATAA, for which the “PBM E-score” value was 0.416.

As for ACGAGTCT, the “PBM E-score” value worked out at 0.293.

Consider GAGCACAA, for which the “PBM E-score” value came out at -0.0319.

As to GAACGAAC, the “PBM E-score” value was 0.441.

In the case of AGACGATG, the “PBM E-score” value was found to be 0.0313.

For the sequence GGTCCCCA, the “PBM E-score” value was -0.24.

For the sequence GCAAAACA, the “PBM E-score” value stood at -0.144.

Consider GCATCGGA, for which the “PBM E-score” value stood at -0.0207.

Regarding AAAAGCGA, the “PBM E-score” value was 0.175.

As to ATCGTTAA, the “PBM E-score” value was 0.435.

For the sequence ATAACGTG, the “PBM E-score” value came to 0.0885.

Regarding TCACGTAA, the “PBM E-score” value came out at 0.0344.

On to ACGATTCA, for which the “PBM E-score” value turned out to be 0.328.

Turning to AACCGAGC, the “PBM E-score” value is 0.325.

With AGCAAGGA, the “PBM E-score” value was -0.0783.

On to GGATCTTA, for which the “PBM E-score” value came out at 0.146.

Regarding AGGAACCC, the “PBM E-score” value is 0.0161.

Take AGTTACGA: the “PBM E-score” value came to 0.383.

For GTACGAGA, the “PBM E-score” value is 0.472.

Turning to GCCACATA, the “PBM E-score” value was determined as -0.153.

CGGGCCAA: the “PBM E-score” value is -0.307.

For the sequence ACGTAGCA, the “PBM E-score” value was 0.0515.

For TGCATGAA, the “PBM E-score” value came out at 0.0372.

As for CAAGCTTG, the “PBM E-score” value was found to be -0.233.

Consider CACTGAGA, for which the “PBM E-score” value was -0.0162.

On to CATCCACA, for which the “PBM E-score” value was -0.0464.

Regarding CAAACCCA, the “PBM E-score” value was 0.0481.

Regarding ACGGTACT, the “PBM E-score” value is 0.0352.

Turning to AAGAATCT, the “PBM E-score” value is -0.148.

As for CGGGCTAG, the “PBM E-score” value was determined as -0.117.

For the sequence GTATATAA, the “PBM E-score” value is 0.298.

For CTACGAGC, the “PBM E-score” value was 0.393.

Regarding CAAATCTG, the “PBM E-score” value was -0.272.

As to GCTCGTCA, the “PBM E-score” value came to 0.0569.

Regarding AGTATATC, the “PBM E-score” value is 0.0604.

On to AACGATCA, for which the “PBM E-score” value was 0.379.

Turning to AGTTCGAA, the “PBM E-score” value was 0.0491.

As for CACCGTAA, the “PBM E-score” value is 0.32.

As to CCGAACCG, the “PBM E-score” value was 0.0623.

As for CGCGTACA, the “PBM E-score” value came out at 0.35.

Consider AAGGTTCA, for which the “PBM E-score” value was -0.145.

For CATTACGA, the “PBM E-score” value was 0.316.

Take GACGAGAC: the “PBM E-score” value was 0.0394.

Consider CACCGTAC, for which the “PBM E-score” value was 0.401.

GGATACCA: the “PBM E-score” value was -0.0879.

Regarding ACTAAACG, the “PBM E-score” value was 0.463.

Consider TACTCAGA, for which the “PBM E-score” value is -0.0518.

Consider CTTTCGGA, for which the “PBM E-score” value is -0.11.

Take CGTATGCC: the “PBM E-score” value was determined as 0.372.

In the case of ACGTATAT, the “PBM E-score” value amounted to 0.404.

For the sequence GCTACGAA, the “PBM E-score” value stood at 0.395.

With ACTCGTCT, the “PBM E-score” value stood at 0.167.

With AGAGGACG, the “PBM E-score” value was -0.0919.

For the sequence CCGCTTCA, the “PBM E-score” value was found to be -0.0583.

With TCCGAGCA, the “PBM E-score” value is 0.176.

On to GCATACGC, for which the “PBM E-score” value amounted to 0.296.

Regarding AGACGGTG, the “PBM E-score” value was -0.109.

With ATTACGAA, the “PBM E-score” value is 0.339.

With ACAAGCCT, the “PBM E-score” value turned out to be -0.166.

With GTCTCGTA, the “PBM E-score” value was found to be 0.456.

Take CGTATGAA: the “PBM E-score” value is 0.405.

Turning to AGTACAAC, the “PBM E-score” value is -0.0045.

As for CTACGAAC, the “PBM E-score” value was 0.333.

As to CCACTTCG, the “PBM E-score” value is 0.0558.

For the sequence ATATACGA, the “PBM E-score” value came to 0.492.

Turning to ACCGATAG, the “PBM E-score” value was found to be -0.0483.
